We go through 53 compounds from PubChem BioAssay AID1347165 (National Center for Advancing Translational Sciences (NCATS), 2019).

In all, about 220,000 compounds went through this assay and about 5,700 (2.6%) were called active. Roughly 18% stayed inconclusive and do not appear here. Calls come from the whole dose curve; as a rule, active = well fitted inhibition curve with a large enough effect; inconclusive = small, poorly fitted or top-dose-only effect; inactive = no such curve, though single readings can be large or run the other way. The entries come from a sample that favours actives as a whole.
Potency is the fitted concentration of half-maximal effect.

Chain of Lysine-specific demethylase 5B (Homo sapiens) (Q9UGL1 whole entry, looked up): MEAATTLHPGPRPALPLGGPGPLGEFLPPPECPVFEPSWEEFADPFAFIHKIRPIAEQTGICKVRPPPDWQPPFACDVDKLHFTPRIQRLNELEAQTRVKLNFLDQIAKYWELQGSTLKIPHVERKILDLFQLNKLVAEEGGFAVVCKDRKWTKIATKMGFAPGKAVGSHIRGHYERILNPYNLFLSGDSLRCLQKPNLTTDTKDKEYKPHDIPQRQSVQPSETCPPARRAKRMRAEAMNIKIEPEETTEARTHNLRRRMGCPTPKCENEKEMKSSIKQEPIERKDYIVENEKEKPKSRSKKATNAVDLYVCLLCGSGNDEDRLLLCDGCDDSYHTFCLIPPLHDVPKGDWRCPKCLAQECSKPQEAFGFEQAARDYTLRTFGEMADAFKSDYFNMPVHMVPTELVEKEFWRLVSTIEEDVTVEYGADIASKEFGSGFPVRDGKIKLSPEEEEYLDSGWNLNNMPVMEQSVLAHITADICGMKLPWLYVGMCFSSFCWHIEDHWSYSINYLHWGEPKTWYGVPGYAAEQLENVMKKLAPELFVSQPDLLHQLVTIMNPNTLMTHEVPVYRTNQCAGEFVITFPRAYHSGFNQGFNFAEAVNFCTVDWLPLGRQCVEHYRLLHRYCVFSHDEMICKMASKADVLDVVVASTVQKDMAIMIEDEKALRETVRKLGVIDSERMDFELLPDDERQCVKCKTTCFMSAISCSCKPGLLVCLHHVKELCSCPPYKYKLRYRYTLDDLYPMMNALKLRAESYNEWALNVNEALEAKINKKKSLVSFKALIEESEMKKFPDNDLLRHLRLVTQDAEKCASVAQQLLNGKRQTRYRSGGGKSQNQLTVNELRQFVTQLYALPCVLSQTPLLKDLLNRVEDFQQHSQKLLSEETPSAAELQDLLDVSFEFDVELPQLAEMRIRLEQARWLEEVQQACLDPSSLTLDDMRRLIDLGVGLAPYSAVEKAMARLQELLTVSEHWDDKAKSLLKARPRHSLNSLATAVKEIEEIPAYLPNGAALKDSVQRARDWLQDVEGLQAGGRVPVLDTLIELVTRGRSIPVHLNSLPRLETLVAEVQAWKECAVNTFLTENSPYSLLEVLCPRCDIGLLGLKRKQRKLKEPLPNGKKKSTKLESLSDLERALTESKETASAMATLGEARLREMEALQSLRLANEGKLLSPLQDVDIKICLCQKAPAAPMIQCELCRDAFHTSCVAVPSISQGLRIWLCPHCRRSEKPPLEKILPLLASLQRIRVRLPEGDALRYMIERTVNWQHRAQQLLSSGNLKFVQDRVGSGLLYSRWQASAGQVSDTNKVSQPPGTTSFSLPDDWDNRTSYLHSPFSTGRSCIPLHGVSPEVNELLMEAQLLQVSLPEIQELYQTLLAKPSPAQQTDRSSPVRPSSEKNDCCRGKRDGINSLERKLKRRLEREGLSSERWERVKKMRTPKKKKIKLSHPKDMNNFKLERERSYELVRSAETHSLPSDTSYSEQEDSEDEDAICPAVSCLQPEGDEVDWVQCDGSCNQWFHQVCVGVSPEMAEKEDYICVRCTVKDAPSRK

The experiment concerns the target Lysine-specific demethylase 5B (Homo sapiens) (UniProt Q9UGL1). The experiment in a line: Primary screen for KDM5B Histone Demethylases FDH-coupled qHTS. For activity change, negative = inhibition: 0% is about no effect. Note: nearly all actives have a fitted effect of over 70% in size. The conditions noted are these: FDH-coupled NADH fluorescence (FDH is formaldehyde dehydrogenase); series mostly up to 57.7 µM; activity change, negative = inhibition: at the top concentration. The method, boiled down: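 Here, H3K4me3 peptide (12.5 µM in substrate mix) is demethylated by KDM5BΔAP, 200 nM final, after 10 min compound exposure. Formaldehyde product is coupled through FDH (0.25 U/mL in mix) to NADH fluorescence; 30-min ΔRFU feeds dose-response curves.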
Turning to `COc1ccccc1C(=O)N1CCC2(CC1)CC(=O)c1ccccc1O2`, the Potency was 31.6 µM (active).
As for `CCOc1ccccc1C(=O)N1CCC(Oc2ncccc2C(=O)N(C)C)C1` (stereo not drawn), the “activity change, negative = inhibition” value is -1.4% (inactive).
In the case of `CN(C)C(=O)c1cccc(NCC(=O)NC(=O)NCc2ccccc2)c1`, the “activity change, negative = inhibition” value is 0.332% (inactive).
`CC(=O)c1c(SCC(=O)Nc2ccc(F)cc2F)nc(=O)[nH]c1C`: the “activity change, negative = inhibition” value was -2.3% (inactive).
Turning to `CCC(=O)c1ccc(OC(=O)c2nn(C(C)C)c(=O)c3ccccc23)cc1`, the “activity change, negative = inhibition” value was 7.72% (inactive).
Regarding `O=C(N[C@@H]1CN(c2ccncn2)C[C@H]1CO)C1CCCC1`, the “activity change, negative = inhibition” value was 12% (inactive).
For `CCOc1cc(C2CC(=O)NC(SCC(=O)OC)=C2C#N)ccc1O` (stereo not drawn), the “activity change, negative = inhibition” value is -15.6% (inactive).
As to `Cc1ccc(C(=O)N2CCC3(CC2)CC(=O)c2ccccc2O3)cc1`, the Potency is 25.1 µM (active).
The same measure, in the same setting: for `COc1ccccc1OCCNC(=O)c1cn2ccnc(-c3ccc(C)cc3)c2n1` the value was 28.2 µM (active); for `COc1ccccc1C(=O)N1CCCC2(C1)Nc1cccnc1NC2=NCc1ccccc1` (stereo not drawn), 28.2 µM (active).
With `COc1ccc(C2=NOC(C(=O)Nc3cc(C)nn3-c3ccccc3)C2)cc1` (stereo not drawn), the “activity change, negative = inhibition” value is 6.85% (inactive).
Take `CC(=O)N1CCN(C(=O)C[C@@H]2c3nc(NC(=O)c4cccs4)sc3C[C@@H]3[C@](C)(CO)[C@H](O)CC[C@]32C)CC1`: the “activity change, negative = inhibition” value is -22.1% (inactive).
As for `O=C(c1ccccc1F)N1CCC2(CC1)C(=O)Nc1ccccc12`, the “activity change, negative = inhibition” value was -1.94% [at 149 µM] (inactive).
Same read-out and setting: for `CCN(CC)c1nc2ccccc2nc1C(=O)Nc1ccc(C)c(C)c1` the value was 4.42% (inactive).
In the case of `Cc1cccc(C(C(=O)N2CCN(S(=O)(=O)N(C)C)CC2)N(C)C)c1` (stereo not drawn), the “activity change, negative = inhibition” value is -7.54% (inactive).
Take `CN(C)c1cccc(Nc2cc3c(cn2)NCCN(Cc2ccccc2)C3)c1`: the Potency was 25.1 µM (active).
Take `Cc1oc(-c2cccs2)nc1CC(=O)N1CCCC1c1ccccc1` (stereo not drawn): the “activity change, negative = inhibition” value was 724% (inactive).
On the same count and under the same terms, for `O=C(NCC1CC1)c1nc2c(o1)CCN(CCc1ccccc1)CC2` the value was -23.1% [at 86.2 µM] (inactive); for `O=C(CN1N=C(c2ccccc2F)c2cc(Cl)ccc2S1(=O)=O)Nc1cc(F)ccc1F`, 1.12% (inactive).
As to `COc1ccc2nc(NC(=O)Nc3ccc(C)cc3)sc2c1`, the “activity change, negative = inhibition” value is 6.82% (inactive).
Turning to `Cc1nc(NC(C)C)sc1C(=O)Nc1ccccc1`, the “activity change, negative = inhibition” value was -3.94% (inactive).
Consider `C=CCN1CCN(C(=O)C2CCCN(C(=O)c3ccccc3)CCC(=O)NCC2)CC1` (stereo not drawn), for which the “activity change, negative = inhibition” value was 12.5% (inactive).
As for `O=C(NCC1Cn2cccc2CN1Cc1ccccc1)c1ccco1` (stereo not drawn), the Potency was 28.2 µM (active).
Take `CCc1noc(-c2cccn3c(CNC(=O)c4cccc(Cl)c4)nnc23)n1`: the Potency was 31.6 µM (active).
For the compound `O=C(O)CSCc1cccnc1`, the “activity change, negative = inhibition” value was -4.43% (inactive).
As to `CCc1ccc(N/C(N)=N/c2nc(C)cc(C)n2)cc1`, the “activity change, negative = inhibition” value was 16.5% (inactive).
Take `CC(C)NC(=O)N1Cc2[nH]cnc2C[C@H]1c1nc(-c2ccc(Cl)cc2)no1`: the Potency is 31.6 µM (active).
Regarding `O=C(Cc1cccn1-c1ccccc1)N1CCOCC1`, the “activity change, negative = inhibition” value is -6.08% (inactive).
For the compound `COc1ccc(CN[C@@H]2CCC[C@@H](C(=O)NCc3cc(C)on3)CC(=O)N(C)C2)cn1`, the “activity change, negative = inhibition” value was -11.1% [at 86.2 µM] (inactive).
Turning to `O=C(O)CC1C(=O)NCCN1Cc1ccc(Cl)c(F)c1` (stereo not drawn), the “activity change, negative = inhibition” value is -18.6% (inactive).
For the compound `CCc1ccc(-n2nc(C)c3c(C(F)(F)F)cc(OCC(=O)NC(C)C)nc32)cc1`, the “activity change, negative = inhibition” value was 2.73% (inactive).
Same read-out and setting: for `CN(CC(=O)NCCN1CCOCC1)S(=O)(=O)c1ccc(F)cc1` the value was 18% (inactive); for `O=C(c1cccc(C(F)(F)F)c1)N1C[C@@H](CO)[C@H](c2ccccn2)C1`, -1.06% (inactive).
Regarding `c1cnc2nc(C3CCCCN3)[nH]c2c1` (stereo not drawn), the “activity change, negative = inhibition” value is 31.4% [at 230 µM] (inactive).
As for `Cc1noc(C)c1-c1cnc2[nH]cc(CC(=O)N3CCOCC3)c2c1`, the Potency was 35.5 µM (active).
`Cc1nnc([C@H]2CCN(Cc3ccc(F)cc3)C2)o1`: the “activity change, negative = inhibition” value is -3.36% [at 115 µM] (inactive).
As to `CN(CC1CCN(CCc2cccc(F)c2)CC1)C(=O)c1cn2cccnc2n1`, the Potency was 28.2 µM (active).
Turning to `CNC(=O)c1cccc(CNC(=O)C=C(C)C)c1`, the “activity change, negative = inhibition” value was -5.74% (inactive).
In the case of `O=C1Nc2cnccc2C2(CCN(C(=O)c3ccccc3F)C2)O1` (stereo not drawn), the Potency is 31.6 µM (active).
In the case of `c1csc(CNCC2CCNCC2)c1`, the “activity change, negative = inhibition” value is -4.86% (inactive).
On to `O=C(c1ccco1)N1CCC(C(=O)N2CCN(C(=O)C3CC3)CC2)CC1`, for which the “activity change, negative = inhibition” value was 0.121% (inactive).
On to `O=C(NCc1c[nH]c2ncccc12)c1ccccc1F`, for which the “activity change, negative = inhibition” value was 36.6% [at 86.2 µM] (inactive).
Turning to `CCOC(=O)c1ccc(NC(=O)Cn2c(=O)cc(C)c3c(C)nn(-c4cccc(F)c4)c32)cc1`, the “activity change, negative = inhibition” value was 2.81% (inactive).
Regarding `CC(=O)N1CCC(Cc2ccc(C(=O)NC3CC3)cc2)CC1`, the “activity change, negative = inhibition” value is 4.77% (inactive).
As to `O=S(=O)(N[C@@H]1CCOC[C@H]1Oc1ccccn1)c1ccc(Cl)s1`, the “activity change, negative = inhibition” value is 22% (inactive).
For `Cn1cnnc1C1CCCN(S(=O)(=O)N2CCCCC2)C1` (stereo not drawn), the “activity change, negative = inhibition” value was 15.6% (inactive).
The same measure, in the same setting: next, `CCCc1noc(CSc2nc(-c3ccco3)nc3ccccc23)n1`: -14% (inactive).
Turning to `c1coc(-c2ccnc3nc(C4CC4)nn23)c1`, the Potency was 28.2 µM (active).
As for `CCc1c(C)sc(NC(=O)C(CC)CC)c1C#N`, the “activity change, negative = inhibition” value was -13.5% (inactive).
For `CCCOc1ccc2ccccc2c1CN(C)C(=O)c1n[nH]c(=O)c2ccccc12`, the “activity change, negative = inhibition” value is 21.4% (inactive).
As for `N#CCCN1CCN(C(=O)c2cn3ccnc(-c4ccc(F)cc4)c3n2)CC1`, the “activity change, negative = inhibition” value was -25.6% (inactive).
Take `CNC(=O)[C@@H]1CN(C(=O)Cc2cccnc2)C[C@H]1COC`: the “activity change, negative = inhibition” value is -8.75% (inactive).
Same read-out and setting: for `O=C(/C=C/c1ccc(-c2cc(Cl)ccc2Cl)o1)c1ccc(F)cc1` the value was -4.81% (inactive).
